PubChem BioAssay AID431 (Sanford-Burnham Center for Chemical Genomics, 2006)
About 1,100 (1.7%) of roughly 63,000 compounds were called active.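 How the source made its calls: active means compounds whose percent cytotoxicity in the single-dose primary screen, scaled between solvent and toxic-drug controls, exceeds 50; inactive means the rest.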 This excerpt belongs to a sample that is enriched for actives. Potency and affinity values are given separately.

Assay: cytotoxicity in KRAS-transformed pancreatic duct cells, primary screen, cell-based, fluorescence, HTS (AID 431);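 further: 0% = DMSO solvent wells and 100% = doxorubicin-treated wells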
Conditions: HPDE-C7K KRASV12 cells, Alamar Blue viability, 48 h; at 10 µM; stronger effect = higher value

| Compound | cytotoxicity |
| --- | --- |
| CC(=O)c1ccc(NC(=O)CSc2nnc(Cn3c(=O)sc4ccccc43)n2C)cc1 | -1.4% (inactive) |
| CCCn1c(SCCN2C(=O)c3ccccc3C2=O)n[nH]c1=O | 2.1% (inactive) |
| CC(=O)Nc1cc(C(F)(F)F)ccc1N1CCOCC1 | -2.7% (inactive) |
| CCC(=O)N1c2ccccc2NC2=C(C(=O)CC(c3ccco3)C2)C1c1ccco1 (stereo unspecified) | 7.6% (inactive) |
| COc1ccc(-c2cc(C(F)F)n3ncc(C(=O)N4CCN(C(=O)c5ccco5)CC4)c3n2)cc1 | 5.6% (inactive) |
| COc1ccc(-c2cc(C(F)(F)F)n3nc(C(=O)Nc4cc(C)on4)cc3n2)cc1OC | 8.1% (inactive) |
| CCOC(=O)c1sc(NC(=O)c2ccco2)nc1-c1ccccc1 | -7.2% (inactive) |
| COc1cc(C2C(C(=O)OC(C)C)=C(C)Nc3[nH]c(=O)[nH]c(=O)c32)ccc1O (stereo unspecified) | -5.8% (inactive) |
| COc1ccc(C2C(C(=O)NCC3CCCO3)CCC(=O)N2c2ccc3c(c2)OCO3)cc1 (stereo unspecified) | -18.6% (inactive) |
| N#Cc1nc(-c2ccc(OCc3ccccc3)cc2)oc1NCCN1CCOCC1 | 12.8% (inactive) |
| CCOc1ccc(-c2n[nH]c(C)c2-c2ccccc2OC)c(O)c1 | -3.5% (inactive) |
| Cc1nc(NC2=NCN(Cc3cccnc3)CN2)nc2ccccc12 | 6.2% (inactive) |
| O=C(Nc1ccc2c(c1)OCO2)C1CCCN(S(=O)(=O)c2cccs2)C1 (stereo unspecified) | 0.2% (inactive) |
| C=CCn1c(SCC(=O)Nc2c(C)cccc2C)nnc1-c1cnccn1 | -10% (inactive) |
| CC(C)(C)C1CCc2onc(C(=O)NCc3ccc(F)cc3)c2C1 (stereo unspecified) | -7% (inactive) |
| COc1ccc(OC)c(-n2cnc3cc(C(=O)O)ccc32)c1 | -15.9% (inactive) |
| CCOC(=O)C1C(c2cccc(Cl)c2Cl)NC(=O)NC1(O)C(F)(F)F (stereo unspecified) | 10.1% (inactive) |
| Cc1ccccc1-n1c(C)nnc1SCC(=O)NCC1CCCO1 (stereo unspecified) | -1.6% (inactive) |
| Cc1cccc(COc2ccc(/C(O)=C3\C(=O)C(=O)N(CCN(C)C)C3c3ccncc3)cc2)c1 (stereo unspecified) | 0.7% (inactive) |
| CC(=O)OCCNc1cc(N2CCN(C)CC2)c2noc3c2c1C(=O)c1ccccc1-3 | 16.8% (inactive) |
| CS(=O)(=O)N1CCc2cc(S(=O)(=O)Nc3ccc4oc5c(c4c3)CCCC5)ccc21 | 84.6% (active) |
| COc1ccc(-c2noc(C)c2-c2ccc3ccccc3n2)c(O)c1 | 54.3% (active) |
| CCOC(=O)c1[nH]c(C)c(C(=O)NCCN2CCOCC2)c1C | 8.4% (inactive) |
| COc1cccc(C(=O)Nc2nnc(-c3ccc(F)cc3)o2)c1 | 10.3% (inactive) |

| Compound | cytotoxicity |
| --- | --- |
| C=CCOC(=O)c1[nH]c2c(c1C)C(=O)CC(c1ccco1)C2 (stereo unspecified) | 67.6% (active) |
| Cc1ccc(Cl)cc1N1CCN(C(=O)c2cn(C)c(=O)c3c2c2ccccc2n3C)CC1 | 110% (active) |
| COc1ccc(N2CCN(C(=O)c3cc4c(-c5cccc(OC)c5)nn(C)c4s3)CC2)cc1 | 15.7% (inactive) |
| COc1cc(-c2nnc3sc(-c4ccncc4)nn23)cc(OC)c1OC | -1.5% (inactive) |
| Cc1ccccc1-n1c(C)nnc1SCC(=O)N1CC(=O)Nc2ccccc21 | -8.9% (inactive) |
| CCOc1ccc(/C(O)=C2\C(=O)C(=O)N(CCN(C)C)C2c2cc(OC)ccc2OC)cc1Cl (stereo unspecified) | -1.7% (inactive) |
| COc1ccc(-c2nc(N)ncc2-c2csc(C)n2)c(O)c1 | -17.5% (inactive) |
| Cn1c(C(=O)OCC(=O)NCc2cccs2)cc2sccc21 | -3.4% (inactive) |
| COC(=O)C1=C(N)Oc2cc(C)oc(=O)c2C1c1ccncc1 (stereo unspecified) | -2.1% (inactive) |
| Cc1cc(Nc2ccccc2)nc(-c2ccccc2O)n1 | 1.4% (inactive) |
| Cc1csc(NC(=O)c2c(O)c3cccc4c3n(c2=O)CCC4)n1 | -16.1% (inactive) |
| CC1(C)Cc2c(sc3c2c(=N)n(Cc2ccco2)c(=O)n3CC(=O)Nc2ccccc2)CO1 | 8.6% (inactive) |
| CCCCn1c(SCC(=O)Nc2cc(C)on2)nc2ccccc2c1=O | -8.1% (inactive) |
| COCC(=O)Nc1sc2c(c1C(=O)OC)CCCC2 | -0.8% (inactive) |
| O=C(Nc1ccccc1N1CCN(C(=O)c2ccccc2)CC1)c1cc2ccccc2o1 | -7.4% (inactive) |
| O=C(Nc1ccc(N2CCN(C(=O)c3ccco3)CC2)c(Cl)c1)c1cccs1 | -1% (inactive) |
| COCCNC(=O)c1ccc(NS(C)(=O)=O)cc1 | -8% (inactive) |
| C=CCn1sc(N)c(C(=O)OCC)c1=S | 9% (inactive) |
| Cc1cccc(NC(=O)c2ccc(S(=O)(=O)N3CCCCC3)cc2)n1 | 2.7% (inactive) |
| CCOC(=O)C(C)Sc1nc(-c2cccs2)ccc1C#N (stereo unspecified) | 59.5% (active) |
| O=C(Nc1ccc2c(c1)OCCO2)C1CCN(S(=O)(=O)c2cccs2)CC1 | -8.1% (inactive) |
| CC(=O)OC[C@H]1O[C@@H](n2ccc(=O)[nH]c2=S)C(OC(C)=O)C1OC(C)=O (stereo partly specified) | 4.5% (inactive) |
| CCOc1ccc(N2CCCCn3c2nc2c3c(=O)[nH]c(=O)n2C)cc1 | -9% (inactive) |
| C=CCn1c(SCc2ccccc2C#N)nnc1-c1cc(Br)ccc1O | 13.1% (inactive) |

| Compound | cytotoxicity |
| --- | --- |
| CCOC(=O)c1cc2c(ccn2C)n1CC(=O)N1CCN(c2ccc(F)cc2)CC1 | -18.9% (inactive) |
| COCc1nnc(NC(=O)c2ccc(S(=O)(=O)N(C)c3ccccc3)cc2)o1 | 36.3% (inactive) |
| CCOc1cccc(C(=O)Nc2ccc(N(CC)CC)cc2)c1 | 87.5% (active) |
| CC1=CC(C)(C)Nc2ccc(C)cc21 | -5% (inactive) |
| CC(=O)c1cc2c(cc1NS(=O)(=O)c1ccc3c(c1)OCCO3)OCO2 | 37.2% (inactive) |
| CC(C)c1ccc(S(=O)(=O)N2CCN(CC(=O)Nc3ccc4c(c3)OCO4)CC2)cc1 | 2.2% (inactive) |
| COc1cc(C2c3c(n[nH]c3C)C(=O)N2c2ccc(Br)cc2)ccc1O (stereo unspecified) | 37.4% (inactive) |
| CC(C)Oc1ccccc1C1CC(=O)Nc2cc3c(cc21)OCCO3 (stereo unspecified) | 45.7% (inactive) |
| O=C(CCS(=O)(=O)c1cccc2nsnc12)NCc1ccccc1 | -10.5% (inactive) |
| CC(C)Oc1ccc(NC(=O)Oc2ccccc2)cc1 | 3.4% (inactive) |
| COc1ccc(C(=O)Nc2nc(-c3cccs3)cs2)cc1 | 38% (inactive) |
| O=C(CSc1nnc(-c2ccco2)c(-c2ccco2)n1)Nc1ccccc1 | 1.2% (inactive) |
| CCOc1ccc2[nH]c(=O)c(CN(Cc3ccco3)C(=O)c3cccc(F)c3)cc2c1 | 82% (active) |
| CCCSc1ccc2nc(NC(=O)OC)[nH]c2c1 | 63.4% (active) |
| Cc1nc(N2CCN(C(=O)c3ccco3)CC2)c2c3c(sc2n1)CCC3 | 2.2% (inactive) |
| O=C(c1ccc(Br)o1)N1CCN(Cc2ccc3c(c2)OCO3)CC1 | -4.9% (inactive) |
| COc1ccc(C(=O)/C=C/Nc2c(C)n(C)n(-c3ccccc3)c2=O)cc1OC | 20.1% (inactive) |
| Cc1cn([C@H]2C[C@H](N=[N+]=[N-])[C@@H](CO)O2)c(=O)[nH]c1=O | -5.9% (inactive) |
| C=CCSC1=N/C(=C\c2ccc3c(c2)OCO3)C(=O)S1 | 52.9% (active) |
| CCOC(=O)N1CCC(NC(=O)C2CCC(CNS(=O)(=O)c3ccc(OC)cc3)CC2)CC1 (stereo unspecified) | 0.5% (inactive) |
| Cc1ccc(S(=O)(=O)c2cc3c(=O)n4ccccc4nc3n(Cc3ccco3)c2=N)cc1 | 30.2% (inactive) |
| C=CCOC(=O)C1=C(C)NC(C)=C(C(=O)OCC=C)C1c1ccc(O)cc1 | 1.1% (inactive) |
| COc1ccc2c(c1)CC(C1(O)C(=O)Nc3ccccc31)C2=O (stereo unspecified) | -10.5% (inactive) |
| CC(C)Cn1c(N)c(C(=O)NCCN2CCOCC2)c2nc3ccccc3nc21 | -5.3% (inactive) |

| Compound | cytotoxicity |
| --- | --- |
| COCCNS(=O)(=O)c1ccc2c(c1)C(=O)c1cc(S(=O)(=O)NCCOC)ccc1-2 | -5.8% (inactive) |
| O=C1C(C=Nc2ccccc2O)=C(O)c2ccccc21 | 13.8% (inactive) |
| COc1cccc(NC(=O)C2CCCN(S(=O)(=O)c3cccc4cccnc34)C2)c1 (stereo unspecified) | 20.1% (inactive) |
| COc1ccc(CNc2nc3c(c(=O)n(Cc4ccc(Cl)cc4)c(=O)n3C)n2C)cc1 | 32.7% (inactive) |
| CCOC(=O)N1CCC(NC(=O)c2cc(S(=O)(=O)N3CCC4(CC3)OCCO4)ccc2F)CC1 | -4.2% (inactive) |
| O=C(c1cnccn1)N1CCc2ccccc21 | -21% (inactive) |
| COc1ccc(OC)c(C2=Nn3c(nnc3-c3cc(OC)c(OC)c(OC)c3)SC2)c1 | 10.4% (inactive) |
| Cc1ccc(Nc2nc(C)c(CCC(C)C)c(=O)[nH]2)cc1 | 1.8% (inactive) |
| Cc1cc(CN2C(=O)c3ccccc3C2=O)no1 | -13.3% (inactive) |
| COc1ccc(S(=O)(=O)n2ccnc2)c2cccnc12 | -6.2% (inactive) |
| CNC(=O)c1cc(S(=O)(=O)N(C)C)ccc1Cl | 2.1% (inactive) |
| Nc1nonc1C(=O)NCCNC(=O)c1ccccc1F | 2.3% (inactive) |
| Cc1nc(Nc2ccncc2)c2oc3ccccc3c2n1 | -14.9% (inactive) |
| Cn1c(N)c(C(=O)CSc2nc3ccccc3n2-c2ccccc2)c(=O)n(C)c1=O | 103% (active) |
| CCN(CC)C(=O)CSc1nc(C)cc(-c2cccs2)c1C#N | 2.8% (inactive) |
| COc1ccc(Cc2nc(-c3ccc(NC(=O)c4cccnc4)cc3)no2)cc1 | 33.9% (inactive) |
| O=C(COC(=O)CN1C(=O)c2ccccc2C1=O)Nc1ncc(Cl)cc1Cl | -11.3% (inactive) |
| CC(C)(C)NC(=O)Cn1c(SCC(=O)N2CCCCCC2)nc2ccccc21 | -0.2% (inactive) |
| O=C(Nc1ccc2snnc2c1)N1CCN(c2ccccc2)CC1 | -17.1% (inactive) |
| CN1CCN(S(=O)(=O)c2ccc(NC(=O)c3cccs3)cc2)CC1 | -16.7% (inactive) |
| Oc1ccc2cccnc2c1 | 4.8% (inactive) |
| CCOC(=O)CS(=O)(=O)c1ccc2ccccc2c1 | -6.4% (inactive) |
| COc1ccc(OC)c(-c2nnc(NC(=O)C(C)Sc3nncn3C)s2)c1 (stereo unspecified) | 4.7% (inactive) |
| CCCC(=O)NCCc1nc2ccccc2n1C | -5.4% (inactive) |
